Compounds with a hit are over-represented: about 9.5% of the library has one in this group of screens.
SARS PLpro yeast – qHTS of Yeast-based Assay for SARS-CoV PLP; AID 485353, 2010; 330,000 tested, 0.19% active; Potency, µM (top dose mostly 32.9 µM), inactives show at the highest dose activity, positive = growth rescue, most hits filed as activators; S. cerevisiae expressing SARS-CoV PLpro, growth rescue; also: 0% is about no effect; nearly all actives have a fitted effect of over 55% in size
NS1 function inh – qHTS Assay for Inhibitors of Influenza NS1 Protein Function. AID 2326, 2010. 270,000 tested, 0.4% active. Potency, µM (doses to about 46.1 µM), without a hit: at the top dose activity, positive = more growth; also: actives are rising curves; nearly all actives have a fitted effect of over 50% in size
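A cell-based growth assay was used: compounds that relieve NS1-induced slow growth of budding yeast raise OD600. Assay medium was yeast nitrogen base with ammonium sulphate and -URA supplement, pH 6.0, with 2% galactose.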
RE007 growth inh – qHTS Assay for Inhibitors of the HIV-1 protein Vpr; S. pombe RE007 Vpr strain, BacTiter-Glo ATP luminescence, 24 h; Potency, µM (highest dose often 92.2 µM), without a hit: top-dose activity change, negative = less growth, usual class: inhibitors; 360,000 tested, 0.21% active; AID 651644, 2012; active = well fitted falling curve with a large enough effect; inconclusive = small, poorly fitted or top-dose-only effect; inactive = no such curve, though single readings can be large or run the other way; also: % is scaled to controls: 0 for no effect and ±100 for the full control effect; nearly all actives have a fitted effect of over 50% in size
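Fission yeast strain RE007, carrying one chromosomally integrated HIV-1 vpr copy, was seeded at OD 0.01 in PMG+AL medium with 23 nL pinned compound. After 24 h at 30 °C and 99% humidity, viability was read by BacTiter-Glo luminescence.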
Pf growth 96h – Primary qHTS for delayed death inhibitors of the malarial parasite plastid, 96 hour incubation; P. falciparum luciferase reporter growth, 96 h; Potency, µM (highest dose often 28.7 µM), without a hit: top-dose activity change, negative = inhibition, actives largely listed as inhibitors; 320,000 tested, 6.9% active; active = well fitted inhibition curve with a large enough effect; inconclusive = small, poorly fitted or top-dose-only effect, or another doubt; inactive = no such curve, though single readings can be large or run the other way; also: % is scaled to controls: 0 for no effect and ±100 for the full control effect
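Erythrocytes infected with luciferase-expressing P. falciparum were dispensed at 2% hematocrit and 0.05% parasitemia (final), then incubated with compounds 96 hours at 37 C in 5% CO2. Luminescence after detection reagent addition reported growth.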
Pf growth 48h – Primary qHTS for delayed death inhibitors of the malarial parasite plastid, 48 hour incubation | P. falciparum luciferase growth in erythrocytes, 48 h | Potency, µM (titrated, usually from 28.7 µM), for inactives: top-dose activity change, negative = inhibition, hits mostly inhibitors | 310,000 tested, 5.9% active | AID 504832, 2011; active = well fitted inhibition curve with a large enough effect; inconclusive = small, poorly fitted or top-dose-only effect, or another doubt; inactive = no such curve, though single readings can be large or run the other way; also: % is scaled to controls: 0 for no effect and ±100 for the full control effect
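Luciferase-expressing P. falciparum in infected erythrocytes (2% hematocrit, 0.1% parasitemia final) in RPMI 1640/0.5% Albumax were exposed to compound for 48 hours at 37 C, 5% CO2; growth read as luminescence.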
Starred values were filed as active, the others as inactive; ? = inconclusive; · = no result shown; [ ] = remark or other dose. Unless noted, calls follow the shape of the full dose curve. Potency is read from the fitted curve at half-maximal effect.

SMILES	SARS PLpro yeast	NS1 function inh	RE007 growth inh	Pf growth 96h	Pf growth 48h
CCCCNc1c(-c2cccc(SC3CCCCC3)c2)nc2ccc(Cl)cn12	-6%	·	-6%	?	10µM*
Cc1ccc(N2C(=O)c3ccccc3C2=O)cc1	-2%	-2%	1%	14%	7%
CCCCc1nnc(NC(=O)C2CC(=O)N(Cc3ccccc3)C2)s1 (stereo unspecified)	?	17%	-2%	10µM*	?
COc1cc(NC(=O)c2cc(-n3cnnc3)ccc2Cl)cc(OC)c1	?	1%	20%	13µM*	2%
CCOC(=O)c1c(C)[nH]c(C(=O)CSc2ccccc2)c1C	1%	0%	-4%	220%	128%
Cc1cccc(C(C)C)c1NC(=O)COC(=O)CCC(=O)N(CC(C)C)c1c(N)n(CC(C)C)c(=O)[nH]c1=O	·	·	7%	·	·
COc1ccccc1OCC(=O)NNc1c2ccccc2nc2ccccc12	-3%	-36%	2%	2%	4.1µM*
Cc1cccc(N(Cc2ccccc2F)S(C)(=O)=O)c1	-2%	1%	16%	9.3µM*	-18%
Cc1ccc(NC(=O)CSc2nnc(CNC(=O)c3ccco3)n2C)cc1C	2%	·	-7%	13µM*	-8%
O=C(Nc1ccc(F)cc1)c1cc(S(=O)(=O)N2CCOCC2)cs1	0%	-1%	-8%	12µM*	28%
COc1cccc(-n2c(SC)nnc2-c2c[nH]c3ccccc23)c1	-2%	-2%	-5%	4.7µM*	·
CC1=C2C(=O)C3C(CC=C4CC(O)CCC43C)C2CCC12OC1CC(C)CNC1C2C (stereo unspecified)	-3%	-7%	-1%	?	13µM*
Cc1ccc(CC2CC(=O)N(CCc3ccccc3)C2=O)cc1 (stereo unspecified)	-2%	-11%	19%	13µM*	9%
CCCOc1ccc(N2CC(C(=O)Nc3ccccc3C(=O)NCc3ccco3)CC2=O)cc1 (stereo unspecified)	-7%	-9%	0%	16%	9.3µM*
CCc1nc2ccc(C(=O)N(C)CCCN(C)C)cn2c1N(C)C(=O)C1CCCCC1	·	·	6%	·	·
COc1ccc(-c2nc(-c3ccc(NC(=O)c4ccncc4)cc3)no2)cc1OC	2%	7%	-3%	-8%	-15%
O=C(CN(C(=O)CCC(=O)Nc1nccs1)c1ccc2c(c1)OCO2)NCc1ccccc1	2%	3%	-7%	15%	?
Cn1c(CNC(=O)CNC(=O)Cc2ccccc2)cc(=O)n(C)c1=O	2%	22%	-7%	20%	16%
Cc1nn(C)c2ncc(C(=O)c3ccccc3O)cc12	0%	-7%	-6%	-8%	-3%
CCCCN1C(=O)C(=O)N(CC(=O)c2cc(C)n(-c3cc(C)on3)c2C)C1=O	1%	·	-2%	?	10µM*
C[C@@H]1CN([C@@H](C)CO)C(=O)c2cc(C#Cc3ccccc3)cnc2O[C@@H]1CN(C)Cc1ccccn1	·	·	-5%	·	·
COC(=O)C1C=CC(OC2OC(COC(C)=O)C(OC(C)=O)C(OC(C)=O)C2OC(C)=O)n2c(=O)n(-c3ccccc3)c(=O)n21 (stereo unspecified)	·	·	34%	·	·
CCOC(=O)c1cc(NC(=O)c2ccccc2)c(=O)n2c1oc1ccccc12	0%	·	12%	-32%	13%
COc1ccc(NC(=O)N2C[C@H]3CON(C)[C@H]3C[C@H]2c2ccc(N3CCCCC3)cc2)cc1	·	·	5%	·	·
CCCC(=O)Nc1nnc(S(=O)(=O)N(CC)c2ccc(OC)cc2)s1	1%	5%	-2%	27%	12%
Cc1nn(-c2ccccc2)c2nc(N)c(C(N)=O)cc12	2%	2%	-2%	41%	18%
O=C(NNc1c2ccccc2nc2ccccc12)c1ccc(Cl)cc1	0%	-2%	-3%	-1%	13µM*
O=C(Nc1ccccc1F)Nc1cccnc1Cl	·	·	-9%	·	·
O=P(O)(COc1ccccc1)COc1ccccc1	-2%	-2%	14%	13µM*	7%
COc1ccc(N2C(=O)C3C(c4ccc(C(=O)O)cc4)NC(Cc4ccccc4)(C(=O)O)C3C2=O)c([N+](=O)[O-])c1 (stereo unspecified)	2%	17%	2%	2.9µM*	12%

From PubChem BioAssay
